SW480 rereplic – DNA re-replication induction in SW480 cells; SW480 DNA re-replication, Hoechst DNA content imaging, 48 h; Potency, µM (series often up to 46.1 µM), without a hit: top-dose re-replication activation, actives largely listed as activators; 340,000 tested, 1.8% active; AID 624297; note: potency is the fitted concentration of half-maximal effect; % of control where 0% means no effect; nearly all actives have a fitted effect of over 55% in size
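DNA re-replication was detected as more nuclei of elevated Hoechst intensity after 48 hr exposure to compound (23 nL pinned per well of 250 cells).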
IL-1B inflam inh – inflammasome signaling inhibition, IL-1 beta readout | activity change, % at 57.5 µM | THP-1 LPS/ATP IL-1B secretion, AlphaLISA, 16 h; stronger effect = lower value | 360,000 tested, 4.7% active; in the data active = activity change below about -50%; inconclusive = mostly about -30% to -49%; note: % is set by controls: 0 for no effect and ±100 for the full control effect
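Secreted IL-1B measured by AlphaLISA bead assay after 16 h compound exposure of THP-1 cells; compounds (final up to 57.5 uM) added 1 h before LPS (250 ng/mL) and ATP (1.25 mM) stimulation; lower signal means less secretion.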
Giardia killer – kills Giardia lamblia | Giardia lamblia trophozoite viability | 340,000 tested, 0.15% active | activity change, % at 7.66 µM, hits read low | AID 540267; in the data active = activity change below about -80%; inconclusive = between about -30% and that limit;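 note: parasites exposed to compound for two days anaerobically before the ATP read; % is set by controls: 0 for no effect and ±100 for the full control effect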
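Anaerobic 48 hrs incubation at 37 deg C of 100 trophozoites/well with test compounds; ATPLite 1-Step luminescence, 15-30 min RT, reports cellular ATP as viability.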
Vif-APOBEC3G blk – inhibitors of Vif-APOBEC3G interaction; AID 602310; Q9HC16; Potency, µM (titrated, usually from 46.1 µM), for the others: at the top dose activity, negative = active, usual class: inhibitors; HeLa A3G-eYFP + Vif (tagged APOBEC3G with the HIV-1 protein that degrades it), YFP fluorescence, overnight; 410,000 tested, 0.076% active; note: potency is the fitted concentration of half-maximal effect; % is set by controls: 0 for no effect and ±100 for the full control effect; nearly all actives have a fitted effect of over 60% in size
Target sequence (Q9HC16 whole entry, looked up): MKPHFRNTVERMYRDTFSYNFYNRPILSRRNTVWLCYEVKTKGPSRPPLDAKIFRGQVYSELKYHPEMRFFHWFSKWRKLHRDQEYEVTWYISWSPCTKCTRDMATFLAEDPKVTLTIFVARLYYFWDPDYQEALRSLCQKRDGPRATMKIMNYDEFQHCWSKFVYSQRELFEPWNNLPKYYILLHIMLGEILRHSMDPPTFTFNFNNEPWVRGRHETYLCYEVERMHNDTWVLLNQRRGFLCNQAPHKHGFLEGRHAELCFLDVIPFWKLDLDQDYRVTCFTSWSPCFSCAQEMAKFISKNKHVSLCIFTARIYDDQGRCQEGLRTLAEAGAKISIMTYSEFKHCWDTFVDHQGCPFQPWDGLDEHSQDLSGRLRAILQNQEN
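HeLa cells stably expressing Vif and C-terminally eYFP-tagged A3G, seeded overnight at 37 deg C, then exposed to compound by pintool overnight at 37 deg C. Rise in yellow fluorescence (Ex 488/Em 500-530, Acumen) marks blocked Vif-driven A3G degradation.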
Vif-A3F inh – inhibitors of Vif-A3F interaction. Potency, µM (top dose mostly 46.1 µM), for inactives: at the highest dose activity, negative = active. 390,000 tested, 0.2% active. HeLa A3F-eYFP + Vif (tagged APOBEC3F with the HIV-1 protein that degrades it), YFP fluorescence increase; note: potency is the fitted concentration of half-maximal effect; % of control where 0% means no effect; nearly all actives have a fitted effect of over 65% in size
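HeLa cells stably expressing A3F-eYFP plus Vif, plated and incubated overnight at 37 deg C, then exposed to compounds overnight at 37 deg C. Blocked degradation read as raised yellow fluorescence (Ex 488/Em 500-530).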
MCF10A rerep – inducers of DNA re-replication in MCF 10A breast cells. Potency, µM (doses to about 46.1 µM), inactives show at the highest dose activity, positive = re-replication, most hits filed as activators. AID 624296. 350,000 tested, 2.9% active. MCF 10A DNA re-replication, Hoechst nuclear intensity, 48 h; note: potency is the fitted concentration of half-maximal effect; % of control where 0% means no effect; nearly all actives have a fitted effect of over 50% in size
* marks the source's active call; other numbers are inactive results. Most compounds without a hit are left out; they make up all but 6.9% or so of the library. Unless noted, calls come from the whole dose curve; as a rule, active = well fitted curve in the direction sought with a large enough effect; inconclusive = small, poorly fitted or top-dose-only effect, or another doubt; inactive = no such curve, though single readings can be large; an effect the other way counts as inactive or inconclusive.

`CCOC(=O)CSC1=NC(=O)CS1` gave SW480 rereplic inconclusive, IL-1B inflam inh -14, Giardia killer -9, Vif-APOBEC3G blk -5%, Vif-A3F inh -15% and MCF10A rerep 21µM*.
`O=C(/C=C/c1ccc(O)c([N+](=O)[O-])c1)c1ccc2ccccc2c1` gave SW480 rereplic inconclusive, IL-1B inflam inh -20, Giardia killer inconclusive, Vif-APOBEC3G blk -16%, Vif-A3F inh 2% and MCF10A rerep 7.3µM*.
For COC(=O)c1c(NC(=O)c2ccccc2OC)sc(C(=O)N2CCOCC2)c1C the results were SW480 rereplic 11%, IL-1B inflam inh -60*, Giardia killer 30, Vif-APOBEC3G blk -37%, Vif-A3F inh 16% and MCF10A rerep inconclusive.
O=C(Nc1cc(Cl)cc(Cl)c1)c1cc(S(=O)(=O)N2CCC3(CC2)OCCO3)ccc1F was read as Vif-APOBEC3G blk -2% and Vif-A3F inh -6%.
CCOc1ccc(Nc2nc(N)c(C(=O)c3ccccc3Cl)s2)cc1 was read as Vif-APOBEC3G blk -17% and Vif-A3F inh 6%.
Screening COc1cc(/C=N/NC(=O)c2ccc(-c3ccccc3)cc2)cc(OC)c1OC returned SW480 rereplic 9.2µM*, IL-1B inflam inh -20, Giardia killer 22, Vif-APOBEC3G blk -6%, Vif-A3F inh -22% and MCF10A rerep 21%.
Screening COc1ccc(OCCOCCN2CCN(C)CC2)cc1 returned SW480 rereplic -1%, IL-1B inflam inh 6, Giardia killer -18, Vif-APOBEC3G blk -5%, Vif-A3F inh -5% and MCF10A rerep 5%.
N#C/C(=C\c1ccc(N2CCOCC2)o1)C(=O)NCCc1ccccc1 was read as SW480 rereplic -5%, IL-1B inflam inh -51*, Giardia killer -7, Vif-APOBEC3G blk 2%, Vif-A3F inh 22µM* and MCF10A rerep -4%.
For CCOc1ccc(C(=O)/C=C/c2cc(OC)c(OC)c(OC)c2)cc1 the results were SW480 rereplic inconclusive, IL-1B inflam inh -94*, Giardia killer 16, Vif-APOBEC3G blk -25%, Vif-A3F inh 5% and MCF10A rerep inconclusive.
`COc1ccc2c(C)cc(N3CCN(Cc4ccccc4)CC3)nc2c1` gave SW480 rereplic -3%, IL-1B inflam inh -26, Giardia killer -8, Vif-APOBEC3G blk 1%, Vif-A3F inh -1% and MCF10A rerep 29%.
O=C(c1cccc(C(F)(F)F)c1)C1CCCN(Cc2ccc(OCCO)cc2)C1 (centres undefined) was read as SW480 rereplic -3%, IL-1B inflam inh -52*, Giardia killer 41, Vif-APOBEC3G blk 2%, Vif-A3F inh -11% and MCF10A rerep inconclusive.
CCOc1ccc(CNC(=O)CN2N=C(c3ccccc3)CCC2=O)cc1OC was read as Vif-APOBEC3G blk 3% and Vif-A3F inh 12%.
For COc1cc(C2c3c([nH]c(=O)[nH]c3=O)Nc3ccc4ccccc4c32)cc(OC)c1OC (centres undefined) the results were SW480 rereplic -29%, IL-1B inflam inh -92*, Giardia killer 3, Vif-APOBEC3G blk -12%, Vif-A3F inh -20% and MCF10A rerep 25%.
Screening Cc1cc(NC(=O)C2CCN(S(=O)(=O)c3cnc[nH]3)CC2)ccc1Br returned SW480 rereplic 1%, IL-1B inflam inh -57*, Giardia killer 2, Vif-APOBEC3G blk -2%, Vif-A3F inh 0% and MCF10A rerep -2%.
`Cc1cc(C)cc(NC(=O)CN2C(=O)CCc3cc(S(=O)(=O)N4CCCCC4)ccc32)c1` gave Vif-APOBEC3G blk 4% and Vif-A3F inh 13%.
COc1ccc(OC)c(-n2c(=O)c3ccccc3c3ccccc3c2=O)c1 was read as SW480 rereplic inconclusive, IL-1B inflam inh -89*, Giardia killer 2, Vif-APOBEC3G blk -21%, Vif-A3F inh -15% and MCF10A rerep inconclusive.
O=C(O)/C=C/c1ccc(O)cc1 was read as SW480 rereplic -1%, IL-1B inflam inh -1, Giardia killer -7, Vif-APOBEC3G blk 0%, Vif-A3F inh 6% and MCF10A rerep 20%.
Cc1cc(C(=O)OCC(=O)NC(=O)C2CCCCC2)ccc1[N+](=O)[O-] was read as Giardia killer 15 and Vif-APOBEC3G blk 1%.
`CCOC(=O)c1ccccc1NC(=O)CCc1c(C)nc2ncnn2c1C` gave Vif-APOBEC3G blk 5% and Vif-A3F inh -4%.
Screening Cc1ccc(CN(C)CC(=O)Nc2ccc3c(c2)CCC3)cc1 returned SW480 rereplic 1%, IL-1B inflam inh -66*, Giardia killer 2, Vif-APOBEC3G blk -6%, Vif-A3F inh -5% and MCF10A rerep 9%.
Screening CCCCn1cc(S(=O)(=O)c2cc(C)ccc2C)c(=O)c2cc(F)c(N3CCC(C)CC3)cc21 returned Vif-APOBEC3G blk 0% and Vif-A3F inh -9%.
`OCCOCCn1c(C2CCCN2c2nc(-c3ccc(F)cc3)cs2)nc2cc(Cl)c(Cl)cc21` (centres undefined) gave SW480 rereplic 10%, IL-1B inflam inh -54*, Giardia killer 6, Vif-APOBEC3G blk -14%, Vif-A3F inh 0% and MCF10A rerep inconclusive.
